This is a sample that favours compounds with a hit; in the whole collection about 7.5% have one here.
SMN2 splice up = increases expression of the SMN2 splice variant | HEK293 SMN2-luciferase splicing reporter, luminescence, 30-36 h | Potency, µM (top dose mostly 46.1 µM), actives largely listed as activators | actives 2.8% (n = 210,000) | AID 1458; note: nearly all actives have a fitted effect of over 55% in size
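HEK293 cells carry an SMN2 […]–luciferase reporter in which exon 7 inclusion puts luciferase in frame. Cells were plated 10-12 h before compound addition, then incubated 30-36 h at 37C. ONE-Glo luminescence was read; sodium butyrate at 4.5 mM final served as control.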
ELG1 genotoxic = induces genotoxicity in HEK293T cells with luciferase-tagged ELG1 | HEK293T ELG1-luciferase reporter, luminescence, 16 h | Potency, µM (doses to about 46 µM), actives largely listed as activators | actives 1.3% (n = 330,000) | AID 504466; note: nearly all actives have a fitted effect of over 60% in size
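Step 1: seed 2,000 HEK293T ELG1-luciferase cells per well. Step 2: add compound or DMSO, incubate 16 hr at 37 °C. Step 3: ONE-Glo, 30 min at room temperature, read luminescence.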
Luc counter = blocks Kinase-Glo luciferase, a counter-screen artifact. Q27757. Kinase-Glo luciferase, ATP luminescence, 8 min. Potency, µM (titrated, usually from 38.3 µM), actives largely listed as inhibitors. actives 0.28% (n = 200,000); note: nearly all actives have a fitted effect of over 60% in size
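Recombinant Kinase-Glo luciferase, 10 uM ATP (linear range), luciferin; imidazole pH 7.2 / KCl / MgCl2 / Tween / BSA buffer; 8 min RT; luminescence.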
FLuc modulator = counter-screen for miR-21 project: firefly luciferase inhibitors or activators; P08659; purified FLuc, Km substrates, luminescence inhibition; Potency, µM (series often up to 57.5 µM), hits mostly inhibitors; actives 6.9% (n = 360,000); note: nearly all actives have a fitted effect of over 55% in size
Target sequence (P08659 whole entry, looked up): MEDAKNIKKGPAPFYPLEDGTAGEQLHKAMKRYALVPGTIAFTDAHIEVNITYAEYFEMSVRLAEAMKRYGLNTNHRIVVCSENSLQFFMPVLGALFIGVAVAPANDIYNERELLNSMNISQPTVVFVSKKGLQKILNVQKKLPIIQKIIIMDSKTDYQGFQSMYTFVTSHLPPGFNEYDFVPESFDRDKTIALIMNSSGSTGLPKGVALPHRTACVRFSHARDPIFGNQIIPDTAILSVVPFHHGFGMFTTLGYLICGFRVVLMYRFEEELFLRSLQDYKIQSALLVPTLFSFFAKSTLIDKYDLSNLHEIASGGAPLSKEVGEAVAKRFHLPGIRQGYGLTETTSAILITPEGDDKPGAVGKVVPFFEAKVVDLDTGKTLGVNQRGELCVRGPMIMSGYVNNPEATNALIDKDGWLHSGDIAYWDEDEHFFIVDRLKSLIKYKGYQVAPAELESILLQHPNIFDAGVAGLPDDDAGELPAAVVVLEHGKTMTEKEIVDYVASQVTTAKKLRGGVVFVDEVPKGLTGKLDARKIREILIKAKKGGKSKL
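Biochemical qHTS of compounds, final roughly 60 µM downward over six points, against 10 nM purified firefly luciferase using Km concentrations of substrates (10 uM D-luciferin, 10 uM ATP) in Tris acetate pH 7.5 buffer; luminescence output.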
Rab9 prom act = activators of Rab9 promoter. Huh7 Rab9 promoter-luciferase reporter, luminescence, 24 h. Potency, µM (doses to about 9.22 µM), most hits filed as activators. actives 2.8% (n = 320,000); note: nearly all actives have a fitted effect of over 60% in size
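Using Huh7 cells stably transfected with Rab9 promoter–luciferase, compounds were incubated 24 h at 37 °C, 5% CO2; luciferase luminescence was read 10 min after reagent addition.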
NPC1 prom act = activates the NPC1 promoter. AID 485313. Potency, µM (top dose mostly 9.22 µM), most hits filed as activators. Huh7 NPC1 promoter luciferase reporter, 24 h. actives 2.4% (n = 320,000); note: nearly all actives have a fitted effect of over 60% in size
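Readout is luciferase luminescence, reflecting NPC1 promoter activation in stably transfected Huh7 cells after 24 h compound exposure at 37 °C in reduced-serum medium with 10% FBS.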
A number is an active result; n = inactive; u = inconclusive; x = no result shown. Calls come from the whole dose curve; as a rule, active = well fitted curve in the direction sought with a large enough effect; inconclusive = small, poorly fitted or top-dose-only effect, or another doubt; inactive = no such curve, though single readings can be large; an effect the other way counts as inactive or inconclusive.

SMILES	SMN2 splice up	ELG1 genotoxic	Luc counter	FLuc modulator	Rab9 prom act	NPC1 prom act
COc1cccc(/C=C/C(=O)Oc2ccc(C(=O)c3ccc(F)cc3)cc2)c1	n	n	n	n	n	n
COc1ccc(-c2cc(C(=O)N/N=C/c3ccc(OC)c(OC)c3)[nH]n2)cc1	x	x	n	x	x	x
COc1ccc([C@@H]2CC(=O)c3c(O)cc(O)cc3O2)cc1O	n	u	n	15.1µM	u	u
COC(=O)c1ccc(N2OC3(C)C=CC2CC3)cc1 (stereo unspecified)	u	u	n	21µM	u	n
COC(=O)CCNC(=O)c1ccc2nc(Cc3ccc(OC)c(OC)c3)oc2c1	x	n	x	16.9µM	u	u
O=C(Nc1ccc(C(=O)N2CCOCC2)cc1)Nc1cccc(Cl)c1	u	n	n	15µM	n	u
Cc1ccc(N(CC(=O)Nc2cc(C)ccc2C)S(=O)(=O)c2c(C)noc2C)cc1	n	x	x	n	x	x
Oc1ccc(N=Nc2ccccc2)cc1	x	u	x	9.5µM	n	u
O=C(O)c1cccc(Cn2c(Cl)c(/C=N/NC(=O)c3ccccc3Cl)sc2=O)c1	n	n	n	n	n	n
C/C(=N/NC(=O)c1ccc2c(c1)OCO2)c1ccc(NC(=O)c2ccc(F)cc2)cc1	x	14.6µM	x	n	n	n
COc1ccc(Cc2nc3ccc(C(=O)NCCc4ccc(OC)c(OC)c4)cc3o2)cc1	x	x	x	n	x	x
Cc1ccc(NC(=O)CSc2ncc(S(=O)(=O)c3ccccc3)c(=O)[nH]2)cc1C	n	n	n	u	n	n
CCOC(=O)c1cccc(NC(=O)c2cc3ccccc3o2)c1	x	n	x	5.4µM	1.3µM	u
O=C(Nc1nccs1)c1sc2ccccc2c1Cl	2.5µM	u	n	0.67µM	1.1µM	4µM
O=C(/C=C/c1ccco1)Nc1ccc(N2CCCC2)cc1	15.8µM	u	n	2.39µM	2.82µM	3.55µM
O=C(c1cc2cc(F)ccc2[nH]1)N1CCc2ccccc21	x	u	x	u	3.55µM	3.98µM
COc1cc(C(=O)Oc2ccccc2/C=N/NC(=O)c2ccc(Cl)cc2Cl)cc(OC)c1OC	u	n	n	u	u	3.5µM
CCc1ccc(-c2nc(SCC(=O)N(CCOC)c3c(N)n(Cc4ccccc4)c(=O)[nH]c3=O)n[nH]2)cc1	x	n	x	2.7µM	n	n
COC(=O)C1(c2ccccc2)NC(c2ccc(O)cc2)C2C(=O)N(c3ccc4c(c3)OCO4)C(=O)C21 (stereo unspecified)	x	n	x	n	n	n
Cc1ccc(NC(=O)C2CCCN(S(=O)(=O)c3cccnc3)C2)c(C)c1 (stereo unspecified)	x	n	x	n	n	n
CCOC(=O)c1cnc2ccccc2c1Nc1cc(C(=O)O)ccc1C	n	n	n	u	n	n
O=C(COC(=O)c1cncc(Br)c1)NCc1cccs1	x	n	x	x	x	x
CCOc1ccc(N2CC(NC(=O)C(=O)c3c[nH]c4ccccc34)CC2=O)cc1 (stereo unspecified)	x	x	x	n	x	x
COc1ccc(CCNc2nc(-c3ccccn3)cs2)cc1OC	x	n	x	n	n	n
Oc1ccc2ccccc2c1CNc1ccc(Br)cn1	x	n	x	23.9µM	n	n
SMILES	SMN2 splice up	ELG1 genotoxic	Luc counter	FLuc modulator	Rab9 prom act	NPC1 prom act
COc1ccc(-c2nnc(Nc3ccc(CC(N)=O)cc3)c3ccccc23)cc1	n	n	n	n	n	n
COc1ccc(C(=O)Nc2ccc(-c3n[nH]c(=S)o3)cc2)cc1	x	u	x	3.01µM	u	n
CN(C)c1ccc(/C=C(/NC(=O)c2ccccc2)C(=O)N2CCCC2)cc1	x	n	x	17µM	n	n
CCOc1ccc(Nc2oc(/C=C/c3cccc(OC)c3)nc2C#N)cc1	n	x	x	n	x	x
COc1cccc(-c2cc(C(=O)O)[nH]n2)c1	n	n	n	n	n	n
CS(=O)(=O)n1nc(OC(=O)c2cccc3ccccc23)cc1N	n	n	n	17µM	n	n
CCOC(=O)c1ccccc1NC(=O)c1ccc2c(Cl)c3c(nc2c1)CCC3	n	x	x	5.36µM	x	x
CC(C)(C)c1nc(NC(=O)Nc2ccccc2)sc1Br	n	n	n	19µM	u	n
CCC(NC(=O)c1cc(COc2cc(C)c(Cl)c(C)c2)on1)c1ccncc1 (stereo unspecified)	x	n	x	n	n	n
CCC(=O)OC1(C)C(=O)C=C2C=C(CCCNC(=O)OC(C)(C)C)OC=C2C1=O (stereo unspecified)	n	x	n	x	x	x
O=C(COC(=O)Cn1cnc2ccccc21)Nc1cc2c(cc1Cl)C(=O)c1ccccc1C2=O	17.8µM	u	n	u	2.82µM	3.16µM
Oc1ccccc1C=NCCN=Cc1ccccc1O	x	n	x	n	n	n
COc1ccc(N(CC(=O)Nc2cccc(C(C)=O)c2)S(=O)(=O)c2ccccc2)c(OC)c1	n	x	x	n	x	x
O=C(N1CCCC1)N1CCN(c2ncnc3c(-c4ccc(Cl)cc4)nsc23)CC1	u	u	n	17µM	n	n
COc1ccccc1CNc1ncnc2c1c(-c1ccccc1)cn2-c1ccc(Br)cc1	x	x	x	n	x	x
S=c1[nH]nc(-c2ccco2)n1/N=C/C(Cl)=C/c1ccccc1	x	u	x	u	1.58µM	3.55µM
CCNC(=O)c1nn(-c2ccccc2C)nc1CO	n	x	x	n	x	x
O=C(/C=C\C=C/c1ccc2c(c1)OCO2)N1CCCCC1	u	x	n	x	x	x
O=C(CSc1nccn1-c1cccc(Cl)c1)Nc1cccc2ccccc12	x	x	x	n	x	x
Cc1ccc2nc(-c3cccc(NC(=O)c4cccc5c(Cl)cccc45)c3)oc2c1	n	x	x	2.4µM	x	x
CCN(CC)C(=O)Cn1c(=O)n(-c2ccc(C)c(C)c2)c(=O)c2c(C)c(C(=O)N(CC)CC)sc21	x	x	x	n	x	x
COc1ccc(/C(C)=N\NC(=O)c2ccc3c(c2)OCO3)cc1OC	n	n	n	u	n	n
O=C(Cn1nnc(-c2ccc(OCc3ccccc3F)cc2)n1)N1CCOCC1	n	u	n	2.7µM	u	u
CC(C)(C)c1cc(C(=O)N/N=C/c2ccc(-c3ccccc3[N+](=O)[O-])o2)n[nH]1	x	n	x	21µM	n	n
O=c1oc(Nc2ccc(F)cc2)nc2ccccc12	n	u	n	13.5µM	2.51µM	2.24µM
CC(C)OCCCNC(=O)c1nn(C)c2c1CSc1ccccc1-2	x	x	x	n	x	x
COCCCn1c(SCC(=O)Nc2ccc(C)cc2)nc2ccccc2c1=O	x	n	n	23.9µM	n	n
COc1cccc(-c2cc(=O)c3cc(O)ccc3o2)c1	x	x	n	x	x	x
CC1=NOC(=O)/C1=C\c1ccc(-c2cccc(Cl)c2)o1	n	n	n	11µM	n	n
O=C1/C(=C/c2ccc(N3CCCC3)cc2)NC(=S)N1C1CC1	n	n	n	12µM	u	n

Screening results (PubChem BioAssay)
